# ± gives the standard deviation of the averaged measurements.
# Key:
# [1] = test system: DLD1; test: cell viability (CellTiter-Glo) relative to plate median (fraction of plate median); higher = more viable cells; details: 5 µM; treatment time 24 h; reporter: 7TFP
# Summary of the method: (§1)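 Colorectal cancer lines with stably integrated lentiviral TCF/Wnt firefly luciferase reporters received library compounds at a final 5 µM, 24 h after seeding into 384-well plates, for a 24 h exposure. Reported figures are plate-median-normalised firefly luciferase or CellTiterGlo luminescence per well. They average two independent replicates.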
# [2] = test system: HCT116; test: as above; details: 5 µM; treatment time 24 h; reporter: TCF4/Wnt
# Summary of the method: as §1
# [3] = test system: SW480; test: as above; details: 5 µM; treatment time 24 h; reporter: 7TFP
# Summary of the method: as §1
# [4] = test system: DLD1; test: TCF/Wnt firefly luciferase reporter signal relative to plate median (fraction of plate median); higher = higher Wnt reporter signal; details: 5 µM; treatment time 24 h; reporter: 7TFP
# Summary of the method: as §1
# [5] = test system: SW480; test: as above; details: 5 µM; treatment time 24 h; reporter: 7TFP
# Summary of the method: as §1
SMILES,cell viability [1],cell viability [2],cell viability [3],TCF/Wnt firefly luciferase reporter signal [4],TCF/Wnt firefly luciferase reporter signal [5]
CN(C)CCc1c[nH]c2ccc(CS(=O)(=O)N3CCCC3)cc12,0.875 ± 0.04,0.929 ± 0.088,0.999 ± 0.086,1.17 ± 0.035,1.06 ± 0.088
CC1=C(CC(=O)O)c2cc(F)ccc2/C1=C\c1ccc([S+](C)[O-])cc1 (stereo not given),0.941 ± 0.028,0.901 ± 0.018,0.949 ± 0.1,1.03 ± 0.23,1.03 ± 0.12
CC(COc1ccccc1)NC(C)C(O)c1ccc(O)cc1 (stereo not given),1.03 ± 0.096,0.966 ± 0.091,0.916 ± 0.017,1.18 ± 0.05,1.01 ± 0.076
C=C(C)[C@H]1C(=O)[C@H]2O[C@@]2(C)C(=O)[C@@H](O)[C@H](C(=C)C)CCC2=C[C@H]1OC2=O [bipinnapterolide A],1.17 ± 0.071,1.04 ± 0.092,1.01 ± 0.033,0.971 ± 0.042,0.913 ± 0.12

# Reference: the supplement of paper PMC6522484
